Results published in PubChem BioAssay AID1159580 (chemical genetic matrix, 2015).
Values joined by “and” are separate entries in the source; they are usually repeats but may differ in a detail not shown here. Identical values can stand only once. In all, about 5,500 compounds went through this assay and about 2,000 (36%) were called active. Inconclusive results (about 18%) are left out. Some of the results follow. Values without a mark were called inactive. Cut-off read from the data, not from the text of the source: active = normalized growth mostly below about 0.91 (no sharp cut-off); inconclusive = no clear call, values can overlap the other calls; inactive = mostly above about 0.92.

Experiment: chemical genetic growth profiling, strain panel (AID 1159580);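 note: tested at 20 µM; growth read once vehicle control cultures reached saturation at 30 °C; 1 = growth at the plate median or of vehicle wells; lower values mean less growth of the strain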
Settings: growth OD

Work on `Cc1ncc(CNC(=O)N(CCCl)N=O)c(N)n1` yielded a normalized growth (S. cerevisiae deletion strains, locus YJR075W, strain HOC1, active compounds read low) of 1.01, a normalized growth (S. cerevisiae deletion strains, locus YKL009W, strain mrt4, active compounds read low) of 0.976 and a normalized growth (S. cerevisiae deletion strains, locus YKL068W, active compounds read low) of 1. The normalized growth (S. cerevisiae deletion strains, locus YKL085W, strain MDH1 (second series), active compounds read low) was 0.996, the normalized growth (S. cerevisiae deletion strains, locus YKL085W, strain MDH1, active compounds read low) was 0.996 and the normalized growth (S. cerevisiae deletion strains, locus YKL160W, strain elf1, active compounds read low) was 0.996. The normalized growth (S. cerevisiae deletion strains, locus YKL190W, strain CNB1, active compounds read low) was 1.01, the normalized growth (S. cerevisiae deletion strains, locus YKR001C, strain vps1, active compounds read low) was 0.974 and the normalized growth (S. cerevisiae deletion strains, locus YKR026C, strain gcn3, active compounds read low) was 1.02. For the same compound, the normalized growth (S. cerevisiae deletion strains, locus YKR091W, strain srl3, active compounds read low) was 1, the normalized growth (S. cerevisiae deletion strains, locus YLL001W, strain dnm1, active compounds read low) was 0.97 and the normalized growth (S. cerevisiae deletion strains, locus YLL026W, active compounds read low) was 1.01. For the same compound, the normalized growth (S. cerevisiae deletion strains, locus YLL041C, strain sdh2, active compounds read low) was 1.01, the normalized growth (S. cerevisiae deletion strains, locus YLR027C, strain aat2, active compounds read low) was 0.99 and the normalized growth (S. cerevisiae deletion strains, locus YLR039C, strain RIC1, active compounds read low) was 1.04. For the same compound, the normalized growth (S. cerevisiae deletion strains, locus YLR058C, strain SHM2, active compounds read low) was 1.02, the normalized growth (S. cerevisiae deletion strains, locus YLR102C, strain apc9, active compounds read low) was 0.983 and the normalized growth (S. cerevisiae deletion strains, locus YLR113W, strain HOG1, active compounds read low) was 0.982. It also gave a normalized growth (S. cerevisiae deletion strains, locus YLR221C, strain rsa3, active compounds read low) of 1.03, a normalized growth (S. cerevisiae deletion strains, locus YLR258W, strain gsy2, active compounds read low) of 1 and a normalized growth (S. cerevisiae deletion strains, locus YLR262C, strain YPT6 (second series), active compounds read low) of 1.07. For the same compound, the normalized growth (S. cerevisiae deletion strains, locus YLR262C, strain YPT6, active compounds read low) was 1.03, the normalized growth (S. cerevisiae deletion strains, locus YLR268W, strain sec22, active compounds read low) was 0.983 and the normalized growth (S. cerevisiae deletion strains, locus YLR320W, strain mms22, active compounds read low) was 1.03. For the same compound, the normalized growth (S. cerevisiae deletion strains, locus YLR330W, strain CHS5, active compounds read low) was 1.02, the normalized growth (S. cerevisiae deletion strains, locus YLR342W, strain FKS1 (second series), active compounds read low) was 1.01 and the normalized growth (S. cerevisiae deletion strains, locus YLR342W, strain FKS1, active compounds read low) was 1.02. The normalized growth (S. cerevisiae deletion strains, locus YLR357W, strain rsc2, active compounds read low) was 1.02, the normalized growth (S. cerevisiae deletion strains, locus YLR370C, strain arc18, active compounds read low) was 1.01 and the normalized growth (S. cerevisiae deletion strains, locus YLR371W, strain rom2, active compounds read low) was 0.981. It also gave a normalized growth (S. cerevisiae deletion strains, locus YLR384C, strain iki3, active compounds read low) of 1.03, a normalized growth (S. cerevisiae deletion strains, locus YLR418C, strain cdc73, active compounds read low) of 0.965 and a normalized growth (S. cerevisiae deletion strains, locus YML016C, strain PPZ1, active compounds read low) of 1.02. The normalized growth (S. cerevisiae deletion strains, locus YML032C, strain rad52, active compounds read low) was 0.903 (active), the normalized growth (S. cerevisiae deletion strains, locus YML120C, strain ndi1, active compounds read low) was 0.991 and the normalized growth (S. cerevisiae deletion strains, locus YML124C, strain tub3, active compounds read low) was 0.989. The normalized growth (S. cerevisiae deletion strains, locus YMR058W, strain fet3, active compounds read low) was 1.02, the normalized growth (S. cerevisiae deletion strains, locus YMR078C, strain ctf18, active compounds read low) was 0.964 and the normalized growth (S. cerevisiae deletion strains, locus YMR125W, strain sto1, active compounds read low) was 1. For the same compound, the normalized growth (S. cerevisiae deletion strains, locus YMR129W, active compounds read low) was 1.02, the normalized growth (S. cerevisiae deletion strains, locus YMR205C, strain PFK2, active compounds read low) was 1.01 and the normalized growth (S. cerevisiae deletion strains, locus YMR223W, strain ubp8, active compounds read low) was 0.994. The normalized growth (S. cerevisiae deletion strains, locus YMR231W, strain pep5, active compounds read low) was 1, the normalized growth (S. cerevisiae deletion strains, locus YMR263W, strain SAP30, active compounds read low) was 1.01 and the normalized growth (S. cerevisiae deletion strains, locus YMR307W, strain GAS1, active compounds read low) was 0.992 and 1.01. For the same compound, the normalized growth (S. cerevisiae deletion strains, locus YNL067W, strain RPL9B, active compounds read low) was 1.01, the normalized growth (S. cerevisiae deletion strains, locus YNL071W, strain lat1, active compounds read low) was 1.01 and the normalized growth (S. cerevisiae deletion strains, locus YNL128W, strain TEP1, active compounds read low) was 1.01 and 1. The normalized growth (S. cerevisiae deletion strains, locus YNL153C, strain GIM3, active compounds read low) was 1.02 and 0.991, the normalized growth (S. cerevisiae deletion strains, locus YNL175C, strain NOP13, active compounds read low) was 0.997 and the normalized growth (S. cerevisiae deletion strains, locus YNL183C, strain NPR1, active compounds read low) was 0.913. For the same compound, the normalized growth (S. cerevisiae deletion strains, locus YNL197C, strain WHI3, active compounds read low) was 0.999, the normalized growth (S. cerevisiae deletion strains, locus YNL209W, strain ssb2, active compounds read low) was 0.992 and the normalized growth (S. cerevisiae deletion strains, locus YNL224C, strain SQS1, active compounds read low) was 1.01. The normalized growth (S. cerevisiae deletion strains, locus YNL233W, strain BNI4, active compounds read low) was 1.01, the normalized growth (S. cerevisiae deletion strains, locus YNL248C, strain rpa49, active compounds read low) was 1.02 and the normalized growth (S. cerevisiae deletion strains, locus YNL250W, strain rad50, active compounds read low) was 0.972. For the same compound, the normalized growth (S. cerevisiae deletion strains, locus YNL271C, strain bni1, active compounds read low) was 0.979, the normalized growth (S. cerevisiae deletion strains, locus YNL298W, strain CLA4, active compounds read low) was 0.996 and the normalized growth (S. cerevisiae deletion strains, locus YNL307C, strain MCK1, active compounds read low) was 1. For the same compound, the normalized growth (S. cerevisiae deletion strains, locus YNL322C, strain KRE1 (second series), active compounds read low) was 0.937, the normalized growth (S. cerevisiae deletion strains, locus YNL322C, strain KRE1, active compounds read low) was 1.01 and the normalized growth (S. cerevisiae deletion strains, locus YNR049C, strain mso1, active compounds read low) was 1.02. For the same compound, the normalized growth (S. cerevisiae deletion strains, locus YNR052C, strain pop2, active compounds read low) was 0.983, the normalized growth (S. cerevisiae deletion strains, locus YOL006C, strain TOP1, active compounds read low) was 1.02 and the normalized growth (S. cerevisiae deletion strains, locus YOL012C, strain htz1) was 1.04. It also gave a normalized growth (S. cerevisiae deletion strains, locus YOL147C, strain pex11, active compounds read low) of 0.978, a normalized growth (S. cerevisiae deletion strains, locus YOR001W, strain rrp6, active compounds read low) of 1.03 and a normalized growth (S. cerevisiae deletion strains, locus YOR061W, strain CKA2, active compounds read low) of 1.02. It also gave a normalized growth (S. cerevisiae deletion strains, locus YOR069W, strain VPS5, active compounds read low) of 1.02, a normalized growth (S. cerevisiae deletion strains, locus YOR070C, strain gyp1, active compounds read low) of 1.03 and a normalized growth (S. cerevisiae deletion strains, locus YOR080W, strain dia2, active compounds read low) of 1.01. It also gave a normalized growth (S. cerevisiae deletion strains, locus YOR083W, strain WHI5 (second series), active compounds read low) of 1.01, a normalized growth (S. cerevisiae deletion strains, locus YOR083W, strain WHI5, active compounds read low) of 0.979 and a normalized growth (S. cerevisiae deletion strains, locus YOR106W, strain vam3, active compounds read low) of 0.959. The normalized growth (S. cerevisiae deletion strains, locus YOR136W, strain idh2, active compounds read low) was 0.981, the normalized growth (S. cerevisiae deletion strains, locus YOR144C, strain elg1, active compounds read low) was 0.978 and the normalized growth (S. cerevisiae deletion strains, locus YOR184W, strain ser1, active compounds read low) was 0.989. The normalized growth (S. cerevisiae deletion strains, locus YOR231W, strain MKK1, active compounds read low) was 0.953, the normalized growth (S. cerevisiae deletion strains, locus YOR265W, strain rbl2, active compounds read low) was 1.01 and the normalized growth (S. cerevisiae deletion strains, locus YOR270C, strain vph1, active compounds read low) was 1.03. It also gave a normalized growth (S. cerevisiae deletion strains, locus YOR290C, strain snf2, active compounds read low) of 0.993, a normalized growth (S. cerevisiae deletion strains, locus YOR316C, strain cot1, active compounds read low) of 0.99 and a normalized growth (S. cerevisiae deletion strains, locus YPL051W, strain arl3, active compounds read low) of 0.974. The normalized growth (S. cerevisiae deletion strains, locus YPL055C, strain LGE1, active compounds read low) was 1.02, the normalized growth (S. cerevisiae deletion strains, locus YPL078C, strain atp4, active compounds read low) was 0.98 and the normalized growth (S. cerevisiae deletion strains, locus YPL106C, strain sse1, active compounds read low) was 1.02. The normalized growth (S. cerevisiae deletion strains, locus YPL240C, strain hsp82, active compounds read low) was 1.01, the normalized growth (S. cerevisiae deletion strains, locus YPL241C, strain CIN2, active compounds read low) was 1.02 and the normalized growth (S. cerevisiae deletion strains, locus YPL256C, strain CLN2, active compounds read low) was 0.989. It also gave a normalized growth (S. cerevisiae deletion strains, locus YPR119W, strain clb2, active compounds read low) of 0.978, a normalized growth (S. cerevisiae deletion strains, locus YPR141C, strain kar3, active compounds read low) of 0.987 and a normalized growth (S. cerevisiae deletion strains, locus YPR163C, strain tif3, active compounds read low) of 0.98. It also gave a normalized growth (S. cerevisiae deletion strains, locus YPR167C, strain met16, active compounds read low) of 0.982, a normalized growth (S. cerevisiae deletion strains, strain wtn01, active compounds read low) of 0.987 and a normalized growth (S. cerevisiae strains, strain wild type, active compounds read low) of 1.01.
